# In all, about 360,000 compounds went through this assay and about 2,000 (0.56%) were called active.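 How the source made its calls: active means activation above the average of all compounds screened plus 3 SD, cutoff fixed separately per campaign (cut at about 7.5% in these data); inactive means the rest.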 Only a selection was taken, and actives are over-represented in it overall.
# Assay: GAA850 frataxin promoter reporter upregulation – cell-based, luciferase luminescence, HEK293 lucGAA850, primary screen (AID 540364);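 further: 0% = DMSO wells and 100% = 10 µM SAHA wells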
# Settings: HEK293 lucGAA850 FXN promoter luciferase reporter, 24 h; at 6 µM; active compounds read high; percent of 10 µM SAHA response
row,Compound,activation
1,CCN1C[C@@H]2[C@@H]3C(=O)N(Cc4ccccc4)C(=O)[C@@H]3[C@](C)(C1=O)N2C(=O)c1ccc(C(C)(C)C)cc1,1.3% (inactive)
2,COc1ccc(Br)cc1S(=O)(=O)N1CCN=C1C,2.93% (inactive)
3,O=C(NC1CCCCCCC1)c1cccs1,1.55% (inactive)
4,O=C(Nc1ccc2c(c1)OCCO2)c1ccoc1,0.23% (inactive)
5,CC(C)N1C(=S)SC(C)(C)C1n1oc(=O)n(-c2ccc(Cl)c(Cl)c2)c1=O (centres undefined),-0.29% (inactive)
6,CCCCNC(=O)N(O)C1N(/N=C/c2ccc(N(C)C)cc2)C(=S)SC1(C)C (centres undefined),1.55% (inactive)
7,N#CCSc1nc2c(c(=O)n1Cc1ccccc1)C1(CCCC1)Cc1ccccc1-2,-0.71% (inactive)
8,Cc1cc(C)nc(S/C=C/C(=O)c2ccccc2)n1,14.6% (active)
9,CC(C)c1cc(C(=O)O)n[nH]1,-1.31% (inactive)
10,COC(=O)c1ccc(NC(=O)CSc2nc(N)c(NC(=O)c3ccc(Br)o3)c(=O)[nH]2)cc1,1.31% (inactive)
11,CCOC(=O)C1CCN(C(=O)c2ccc3c(=O)n4nc(Nc5ccccc5CC)sc4nc3c2)CC1,0.72% (inactive)
12,COc1ccccc1N(CC(=O)Nc1ccc(C)cc1Cl)S(=O)(=O)c1cccs1,0.98% (inactive)
13,O=C(Nc1ccc2c(c1)OCCO2)c1cnccn1,7.89% (active)
14,CC1(C(=O)NCc2ccc3c(c2)OCO3)CCN1C(=O)Cc1cccc2ccccc12 (centres undefined),0.09% (inactive)
15,COc1ccc(C)cc1NC(=O)CSc1nc(SC)ns1,-0.57% (inactive)
16,Cc1cc(=O)oc(C)c1C(=O)NCc1ccc(F)cc1,14% (active)
17,CCN(C[C@H]1N[C@@](CC)(C(=O)OC)[C@H]2C(=O)N(Cc3ccccc3)C(=O)[C@@H]12)S(=O)(=O)c1ccccc1,3.23% (inactive)
18,COc1ccc(-c2cc3nc(NCCOc4ccccc4)ccn3n2)cc1,0.64% (inactive)
19,Cc1cccn2c(=O)c3cc(C(=O)NC4CCCCC4)sc3nc12,2% (inactive)
20,C[C@H](CO)N1C[C@H](C)[C@@H](CN(C)C(=O)c2cccc(F)c2)Oc2cc(-c3cncnc3)ccc2S1(=O)=O,0.78% (inactive)
21,CCCCOC(=O)CNc1nnc(SCC(=O)OCC)[nH]c1=O,4.67% (inactive)
22,COc1cc(NC(=S)NCCSc2ccc(C)cc2)cc(OC)c1,0.45% (inactive)
23,COc1ccc(Cl)cc1NC(=O)CN(C)C(=O)CCCc1c[nH]c2ccccc12,9.56% (active)

row,Compound,activation
1,Cc1ccc(C(=O)NNC(=O)c2cc3cc4ccccc4nc3s2)cc1,-0.4% (inactive)
2,Cc1ccc(N=C2SCCCN2C(=O)c2cccc(N3C(=O)CCC3=O)c2)cc1Cl,-0.64% (inactive)
3,CN1C(=O)/C(=N/OC(=O)c2ccccc2Br)c2ccccc21,2.92% (inactive)
4,Cc1cc(C)nc(SC(C)C(=O)N/N=C/c2cccs2)n1 (centres undefined),-1.1% (inactive)
5,COc1cc2c(cc1OC)C(C(=O)Nc1cc(C)c(OC)c(C)c1)CC(=O)N2 (centres undefined),1.49% (inactive)
6,COc1cc(/C=N/Nc2nc3ccccc3s2)ccc1O,8.92% (active)
7,Cc1cc(=O)oc2c3c(cc(OCC(=O)NCC(O)c4ccccc4)c12)OC(C)(C)CC3 (centres undefined),1.51% (inactive)
8,Cc1ccc(SC(CC(=O)c2ccc(C(C)(C)C)cc2)C(=O)O)cc1 (centres undefined),9.01% (active)
9,S=C(NCCCc1cnc[nH]1)NCCCN(Cc1ccc(Cl)c(Cl)c1)c1ccc(Br)cn1,-0.12% (inactive)
10,COc1cccc(CNS(=O)(=O)c2cc3c(cc2C)n(C)c(=O)c(=O)n3C)c1,-0.74% (inactive)
11,COc1cccc(OC)c1C(=O)Nc1ccc(Cc2ccncc2)cc1,3.03% (inactive)
12,COc1ccc(-c2csc(Cc3nc(O)cs3)n2)cc1,21.7% (active)
13,C=C1c2c(Cl)ccc(O)c2C(O)=C2C(=O)[C@]3(O)C(O)=C(C(N)=O)C(=O)[C@@H](N(C)C)[C@@H]3[C@@H](O)C12 (some centres undefined),13.5% (active)
14,COc1ccc2[nH]c3nc(SCC(=O)NC4CC4)nnc3c2c1,0.57% (inactive)
15,CCC(=O)Nc1ccc2c(c1)nc(CCN1CCN(c3ccccn3)CC1)n2C,1.46% (inactive)
16,O=C1COc2c1ccc(O)c2O,1.71% (inactive)
17,CCOCCCNC(=O)c1cc2c(=O)n3ccccc3nc2s1,3.92% (inactive)
18,Cc1ccc(-c2c3c(=O)n(C)c(=O)n(C)c3cn2-c2ccccc2O)cc1,-0.62% (inactive)
19,CSc1ccc(-c2c(C#N)c(N)nc3c2c(C)nn3-c2ccccc2)cc1,0.67% (inactive)
20,COc1ccc(CCNC(=O)C(=O)NCC2OCCN2S(=O)(=O)c2ccc(F)cc2)cc1OC (centres undefined),-0.5% (inactive)
21,COCCC(=O)Nc1ccc2c(c1)CN(C(=O)CCOC)CC2,0.49% (inactive)
22,Cc1ccc(OCc2nc(C#N)c(N3CCCC3)o2)cc1,1.46% (inactive)
23,O=[N+]([O-])/C=C/c1ccc2c(ccn2Cc2ccccc2)c1,15.3% (active)

row,Compound,activation
1,CCCCCCCCCCCCN1[C@@H](CC(C)=O)c2cc(F)cc(F)c2S1(=O)=O,0.59% (inactive)
2,NC(c1csc(NC(=O)Nc2ccccc2Oc2ccccc2)n1)c1ccccc1Cl (centres undefined),-1.81% (inactive)
3,O=[N+]([O-])c1ccc(C=Nc2ccc(Cl)cc2Cl)s1,9.39% (active)
4,Cc1ccc(-c2cc(C(=O)N/N=C/C=C/c3ccccc3)n[nH]2)o1,1.11% (inactive)
5,C#CC(C)(C)NC(=O)CSc1nc2c(c(=O)n(C)c(=O)n2C)n1CCCC,0.86% (inactive)
6,CCOc1cccc2cc(C(=O)OCC(=O)Nc3c(C)cccc3CC)c(=O)oc12,1.17% (inactive)
7,O=C1[C@H]2[C@@H](c3ccc(F)cc3)N3C(=O)N(c4ccc(C(F)(F)F)cc4)C(=O)[C@@]3(Cc3ccccc3)[C@H]2C(=O)N1C1CCCCC1,7.65% (active)
8,O=C(NCCc1ccc(F)cc1)c1ccc2nccnc2c1,3.24% (inactive)
9,CO[C@H]1[C@@H]2C=CO[C@@H](O[C@H]3O[C@@H](CO)[C@H](O)[C@@H](O)[C@@H]3O)[C@@H]2[C@@]2(CO)O[C@@H]12,-1.13% (inactive)
10,CC[C@]12c3[nH]c4ccc(Cl)cc4c3CCN1C(=O)[C@@H](CC(=O)NCCCOC)C[C@@H]2C(=O)N1CCN(C(=O)C2CC2)CC1,-1.48% (inactive)
11,O=C(NCc1ccccc1)C(c1cccnc1)N(C(=O)c1csnn1)c1ccc(F)cc1 (centres undefined),-0.33% (inactive)
12,CCOc1ccc(S(=O)(=O)N2CCN(C(=O)c3oc4ccccc4c3C)CC2)cc1,1.62% (inactive)
13,O=C(/C=C/Nc1ccccc1)c1cnc(-c2ccccc2)s1,-1.96% (inactive)
14,Cc1ccc(C2CC(c3cccc(C)c3)n3nc(N)nc3N2)cc1 (centres undefined),-0.54% (inactive)
15,O=C(COC(=O)COc1cccc(F)c1)NCC1CCCCC1,2.16% (inactive)
16,CC1C/C(=N/NC(=O)c2cccs2)CC(C)(C)C1 (centres undefined),2.63% (inactive)
17,O=C(O)CCCCCCCCCC[n+]1ccccc1,0.28% (inactive)
18,O=S(=O)(c1ccc(Sc2nnc3ccccn23)nc1)N1CCOCC1,-1.38% (inactive)
19,Cc1ccc(-c2nc3ccccc3[nH]c2=O)cc1,8.59% (active)
20,CCCC1NC(=O)NC(C)=C1C(=O)OCC (centres undefined),0.3% (inactive)
21,Cc1ccc(S(=O)(=O)N(C)C)cc1NC(=O)C(C)OC(=O)c1ccc2ccccc2n1 (centres undefined),0.74% (inactive)
22,CCCNC(=O)c1cc(C2CCCCN2S(=O)(=O)c2ccc(C#N)cc2)on1 (centres undefined),1.65% (inactive)
23,CN1CCc2nc(SC(C(=O)O)c3ccccc3)c(C#N)c(-c3cccs3)c2C1 (centres undefined),1.01% (inactive)

row,Compound,activation
1,CCn1c(=O)c(=O)n(CC)c2cc(S(=O)(=O)N3CCc4ccccc43)ccc21,0.26% (inactive)
2,CNc1nc(Nc2ccc(C)c(Cl)c2)nc(N)c1[N+](=O)[O-],17.5% (active)
3,COc1ccc(/C=C/C(=O)Nc2ccc(C34CC5CC(CC(O)(C5)C3)C4)cc2)cc1OC,7.97% (active)
4,CCN(C(=O)COC(=O)C1CCN(S(=O)(=O)c2ccc(C)c(C)c2)CC1)C1CCS(=O)(=O)C1 (centres undefined),0.06% (inactive)
5,CCC1CO/C(=C(\C(=C(Cl)Cl)N2CCOCC2)[N+](=O)[O-])N1 (centres undefined),1.9% (inactive)
6,N#CC1=C(SCc2ccc(C#N)cc2)N=C(N)C(c2nc(-c3ccccc3)cs2)C12CCCCC2 (centres undefined),9.79% (active)
7,COCCNc1ncnc2c1ncn2[C@H]1CN(CCN2CCOCC2)C[C@@H](CO)O1,0.56% (inactive)
8,CC1CC2=C(CC1/C=N/NC(N)=S)C(C)(C)CCC2 (centres undefined),-2.98% (inactive)
9,O=C(CCN1C(=O)c2ccncc2C1=O)Nc1ccc2c(c1)OCCO2,-1.17% (inactive)
10,O=C(NCc1cccnc1)Nc1cccc(NC(=O)NCc2cccnc2)c1F,0.81% (inactive)
11,CCOC(=O)c1[nH]c2ccc(C)cc2c1N=C(C)N(C)C,2.12% (inactive)
12,CCCCc1ccc(NC(=S)N2CCCC(CO)C2)cc1 (centres undefined),9.18% (active)
13,O=[N+]([O-])c1ccccc1OCCCCN1CCCCC1,1.12% (inactive)
14,Cc1ccc2nsnc2c1NC(=O)c1ccccc1[N+](=O)[O-],3.24% (inactive)
15,Cc1ccc(C(=O)NNc2ncnc3ccccc23)cc1,7.73% (active)
16,CN(C)S(=O)(=O)c1ccc2oc(SCC(=O)Nc3ccccc3F)nc2c1,7.74% (active)
17,COc1ccc(-c2cc(C(=O)NCCCN3CCCC3=O)c3ccccc3n2)cc1OC,0.37% (inactive)
18,Cn1c(=O)n(C)c(=O)n(CC(=O)N2CCCCC2)c1=O,-1.79% (inactive)
19,O=C(NC(CC(=O)N1CCN(c2ccccc2)CC1)c1ccccc1)c1ccccc1Cl (centres undefined),-0.04% (inactive)
20,CCOc1cc(/C=N/Nc2cc(C)nc3ccc(C)cc23)ccc1O,-0.68% (inactive)
